# Assay outcomes deposited in PubChem BioAssay by National Center for Advancing Translational Sciences (NCATS).
# LT uptake inh = anthrax lethal toxin internalization inhibition | Cells, anthrax lethal toxin internalization, FRET ratio (460/530) | 70,000 compounds, 0.67% hits | Potency, µM (titrated, usually from 40 µM), inactives show top-dose activity change, negative = inhibition, usual class: inhibitors; further: on the % scale 0 is the no-effect control and ±100 the full control effect; nearly all actives have a fitted effect of over 50% in size
# SmPrx2 inh = Schistosoma mansoni Prx2 inhibition. S. mansoni Prx2 activity coupled to TGR/GSH (TGR is thioredoxin glutathione reductase), NADPH fluorescence loss, qHTS. Potency, µM. 65,000 compounds, 0.07% hits
#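 Activity is read as the drop in NADPH fluorescence (365/450 nm), recorded every 30 sec for 8 min after H2O2 addition. Prx2 is coupled to TGR-driven NADPH oxidation through glutathione, in phosphate buffer pH 7.4.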
# AmpC inh det = inhibitors of E. coli AmpC beta-lactamase with detergent | 71,000 compounds, 0.09% hits | P00811 | Potency, µM (doses to about 28.7 µM), for inactives: top-dose activity change, negative = inhibition | AID 584 | purified AmpC, nitrocefin hydrolysis with detergent; active means well fitted curve in the direction sought with a large enough effect; inconclusive means small, poorly fitted or top-dose-only effect; further: on the % scale 0 is the no-effect control and ±100 the full control effect
# Target sequence (P00811 whole entry, looked up): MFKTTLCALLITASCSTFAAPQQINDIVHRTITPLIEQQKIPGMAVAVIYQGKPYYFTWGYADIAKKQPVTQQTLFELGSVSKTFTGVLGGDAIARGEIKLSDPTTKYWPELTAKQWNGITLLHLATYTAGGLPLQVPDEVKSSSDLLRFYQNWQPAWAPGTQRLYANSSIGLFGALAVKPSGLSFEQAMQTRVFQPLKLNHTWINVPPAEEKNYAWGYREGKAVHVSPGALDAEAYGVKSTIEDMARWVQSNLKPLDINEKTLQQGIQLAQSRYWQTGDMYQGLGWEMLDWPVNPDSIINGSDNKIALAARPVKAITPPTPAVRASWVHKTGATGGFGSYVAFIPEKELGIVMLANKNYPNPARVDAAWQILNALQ
#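 E. coli AmpC (5.3 nM) in 20 mM phosphate pH 7.0 with 0.01% Triton X-100, preincubated 15 min RT with compound; nitrocefin (2 uL of 800 uM stock) hydrolysis followed by 480 nm absorbance every 20 s over 4 min.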
# AmpC nodet inh = AmpC beta-lactamase inhibition, detergent-free assay | P00811 | Potency, µM (doses to about 28.7 µM), for inactives: at the top dose activity change, negative = inhibition | AmpC nitrocefin hydrolysis, absorbance 480 nm, no detergent | 71,000 compounds, 1.8% hits; further: % of control where 0% means no effect
#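 AmpC in 20 mM phosphate buffer pH 7.0 was preincubated 15 min at room temperature with compounds. Nitrocefin (800 uM stock) was then added and hydrolysis followed at 480 nm every 20 s for 4 min.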
# Numbers without * were called inactive; ? = inconclusive; . = not tested or not shown; ! = a repeat was not active; [ ] = another dose, or the depositor's remark. This is a sample that favours compounds with a hit; in the whole collection about 2.4% have one here. Unless noted, the call rests on the fitted dose curve. Potency means the concentration at half of the fitted maximal effect.
SMILES,LT uptake inh,SmPrx2 inh,AmpC inh det,AmpC nodet inh
C[C@@H]1C(=O)N(C)C(=O)c2nc[nH]c21,-2.3%,>57,-1.3%,2.5%
Cc1ccccc1-c1nc(CN2CCC(C(=O)NCCCN3CC(C)CC(C)C3)CC2)c(C)o1 (centres undefined),2.51µM*,>57,-3.3%,34.0%
COCCn1c(=O)c(-c2ccccc2)nc2cnc(N3CCN(C)CC3)nc21,?,>57,-1.0%,50.6%
CCOC(=O)N1CCN(C(=O)c2sc3nc(-c4ccc(F)cc4)cn3c2C)CC1,0.0%,>57,-3.9%,118.7%
CCN1CCN(CCNC(=O)C2CCN(Cc3nc(-c4ccc(Cl)cc4)oc3C)CC2)CC1,?,>57,12.2%,3.98µM*[single pt active]
COc1ccc(C(C)N2CC34C=CC(O3)C(C(=O)OCC(C)C)C4C2=O)cc1 (centres undefined),-9.0%,>57,14.8%,3.98µM*[single pt active]
Cc1cc(NC(=O)C2COc3ccccc3O2)no1 (centres undefined),8.3%,>57,10.8%,3.98µM*[single pt active]
COc1cccc(C2CC(c3ccccc3)Nc3nc(N)nn32)c1 (centres undefined),4.2%,>57,9.4%,3.98µM*[single pt active]
Cc1cc(NC(=O)C2CC(c3ccc(F)cc3)=NO2)no1 (centres undefined),-22.9%,>57,10.8%,3.98µM*[single pt active]
Cc1ccc(-c2nnc(N3CCN(c4ccccn4)CC3)c3ccccc23)cc1,11.2%,>57,3.5%,3.4%
COc1ccc(C2CC(c3ccc(F)cc3)Nc3nc(N)nn32)cc1 (centres undefined),?,>57,14.5%,3.98µM*[single pt active]
CCCN1CCc2cccc3c2[C@@H]1Cc1ccc(O)c(O)c1-3,-3.0%,>57,-0.6%,-7.2%
C(CCc1nnc2c(n1)CCCC2)Cc1nnc2c(n1)CCCC2,?,>57,-2.8%[5.75 µM],-6.5%[5.75 µM]
Clc1ccc2c(NC3CCC(N4CCCCC4)CC3)ccnc2c1 (centres undefined),2.51µM*,>57,1.4%[5.75 µM],4.9%[5.75 µM]
CCOC(=O)N1CCN(C(=O)c2cccc(NC3=NC4CS(=O)(=O)CC4S3)c2)CC1 (centres undefined),0.0%,>57,-3.3%,-3.0%
CO/N=C(\C(=O)N[C@@H]1C(=O)N2C(C(=O)O)=C(COC(C)=O)CS[C@@H]12)c1csc(N)n1,3.1%[3.58 µM],>57,1.26µM*,1.26µM*!
COCCn1cc(C(=O)NCc2cccs2)c2c3ccccc3n(C)c2c1=O,10.5%,>57,8.8%,81.1%
O=C(COC(=O)c1cc(-c2ccco2)nc2ccccc12)NCc1ccc2c(c1)OCO2,?,>57,-11.8%,12.6µM*
Nc1nc(-c2ccco2)nc(N2CCCCC2)n1,10.2%,>57,1.6%,0.0%
CCOc1ccc(NC(=O)CN2C(=O)COc3ccc(Cl)cc32)cc1,?,>57,14.3%,3.98µM*[single pt active]
Cn1c(=O)oc2cc(S(=O)(=O)N3CCCC(C(=O)N4CCc5ccccc5C4)C3)ccc21 (centres undefined),?,>57,13.5%,56.2%
O=C(O)c1cc[c]([Hg][Cl])cc1,?,0.441*,-7.7%,-9.7%
O=c1c(CCc2ccccc2)nc2cnc(Oc3ccccc3)nc2n1C[C@H]1CCCO1,-27.9%,>11.4,5.3%,35.6%
CN1CCN(C(=O)C2CCN(S(=O)(=O)c3ccc4c(c3)oc(=O)n4C)CC2)CC1,1.6%,>57,9.3%,3.98µM*[single pt active]
Cc1ccc(Cn2ccc(NC(=O)c3cc(-c4ccc5c(c4)OCO5)on3)n2)cc1,0.7%,>57,-2.5%,10µM*
CN(CC(CC(=O)Nc1nncs1)c1ccccc1)S(=O)(=O)c1ccccc1 (centres undefined),5.2%,>57,9.1%,3.98µM*[single pt active]
C[C@@H]1C(=O)O[C@@H]2C[C@@]34[C@H]5C[C@@H](C(C)(C)C)[C@@]36[C@@H](OC(=O)[C@@H]6O)O[C@]4(C(=O)O5)[C@@]12O,?,>57,3.9%,-1.4%
Cn1c(=O)oc2cc(S(=O)(=O)N3CCCC(C(=O)NCCN4CCOCC4)C3)ccc21 (centres undefined),2.3%,>57,11.0%,3.98µM*[single pt active]
NC(=O)CN1CCN(C(=O)Nc2ccccc2)CC1,-10.7%,>57,15.1%,3.98µM*[single pt active]
